G9a block: G9a (human) methyltransferase inhibition; Q96KQ7; G9a H3K9 monomethylation, AlphaScreen, 2 h; Potency, µM (top dose mostly 102 µM), inactives show top-dose activity, negative = inhibition, most hits filed as inhibitors; 8.8% of 350,000 active; AID 504332; further: on the % scale 0 is the no-effect control and ±100 the full control effect; nearly all actives have a fitted effect of over 75% in size
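G9a (20 nM) preincubated 15 min RT with compounds, then 500 nM biotinylated H3K9 peptide and 20 uM SAM added; 2 h RT reaction. Monomethyl-H3K9 product detected by AlphaScreen with anti-H3K9me1 antibody, streptavidin donor and anti-rabbit IgG acceptor beads.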
HP1b binding inh: HP1-beta chromodomain-methylated histone interaction inhibition; P83916; AlphaScreen HP1-beta / biotin-H3K9me3 peptide binding; Potency, µM (titrated, usually from 114 µM), for the others: at the highest dose activity change, negative = inhibition, actives largely listed as inhibitors; 0.56% of 390,000 active; further: nearly all actives have a fitted effect of over 70% in size
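HP1-beta protein (50 nM final) preincubated 30 min at room temperature with biotinylated H3(1-18)K9me3 peptide (50 nM) in PBS pH 7.4, 0.01% Tween-20, then compound added for 30 min. AlphaScreen streptavidin donor/nickel chelate acceptor beads (10 ug/mL final), 30 min dark, luminescence read.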
BAZ2B inh: inhibitors of human BAZ2B bromodomain. AlphaScreen BAZ2B-H3K14Ac peptide displacement. 4.4% of 360,000 active. AID 504333. Q9UIF8. Potency, µM (titrated, usually from 114 µM), inactives show at the highest dose activity change, negative = inhibition, actives largely listed as inhibitors; further: on the % scale 0 is the no-effect control and ±100 the full control effect; nearly all actives have a fitted effect of over 60% in size
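Compounds, titrated to a top concentration of 110 uM, were incubated 30 min at room temperature with preformed BAZ2B/acetyl-K14 H3 peptide complex (50 nM each). Proximity signal was measured by AlphaScreen after 20 min with beads.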
L3MBTL1 block: L3MBTL1 (human) inhibition; Q9Y468; AID 485360; AlphaScreen L3MBTL1–H3K9me1 peptide binding; 0.66% of 230,000 active; Potency, µM (titrated, usually from 57.1 µM), for the others: at the highest dose activity, negative = inhibition, usual class: inhibitors; further: on the % scale 0 is the no-effect control and ±100 the full control effect; nearly all actives have a fitted effect of over 60% in size
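Read-out is AlphaScreen signal from streptavidin donor and nickel chelate acceptor beads (10 ug/mL final each) bridging L3MBTL1 (50 nM) and biotinylated K9-monomethylated H3(1-15) peptide (75 nM), after 30 min compound exposure at room temperature.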
JMJD2A Tudor: inhibitors of human JMJD2A Tudor domain; 4.4% of 390,000 active; O75164; AID 504339; AlphaScreen JMJD2A-Tudor / H3K4me3 peptide binding; Potency, µM (top dose mostly 114 µM), without a hit: top-dose activity change, negative = inhibition, actives largely listed as inhibitors; further: on the % scale 0 is the no-effect control and ±100 the full control effect; nearly all actives have a fitted effect of over 50% in size
Target sequence (O75164 whole entry, looked up, the tested form may be a part): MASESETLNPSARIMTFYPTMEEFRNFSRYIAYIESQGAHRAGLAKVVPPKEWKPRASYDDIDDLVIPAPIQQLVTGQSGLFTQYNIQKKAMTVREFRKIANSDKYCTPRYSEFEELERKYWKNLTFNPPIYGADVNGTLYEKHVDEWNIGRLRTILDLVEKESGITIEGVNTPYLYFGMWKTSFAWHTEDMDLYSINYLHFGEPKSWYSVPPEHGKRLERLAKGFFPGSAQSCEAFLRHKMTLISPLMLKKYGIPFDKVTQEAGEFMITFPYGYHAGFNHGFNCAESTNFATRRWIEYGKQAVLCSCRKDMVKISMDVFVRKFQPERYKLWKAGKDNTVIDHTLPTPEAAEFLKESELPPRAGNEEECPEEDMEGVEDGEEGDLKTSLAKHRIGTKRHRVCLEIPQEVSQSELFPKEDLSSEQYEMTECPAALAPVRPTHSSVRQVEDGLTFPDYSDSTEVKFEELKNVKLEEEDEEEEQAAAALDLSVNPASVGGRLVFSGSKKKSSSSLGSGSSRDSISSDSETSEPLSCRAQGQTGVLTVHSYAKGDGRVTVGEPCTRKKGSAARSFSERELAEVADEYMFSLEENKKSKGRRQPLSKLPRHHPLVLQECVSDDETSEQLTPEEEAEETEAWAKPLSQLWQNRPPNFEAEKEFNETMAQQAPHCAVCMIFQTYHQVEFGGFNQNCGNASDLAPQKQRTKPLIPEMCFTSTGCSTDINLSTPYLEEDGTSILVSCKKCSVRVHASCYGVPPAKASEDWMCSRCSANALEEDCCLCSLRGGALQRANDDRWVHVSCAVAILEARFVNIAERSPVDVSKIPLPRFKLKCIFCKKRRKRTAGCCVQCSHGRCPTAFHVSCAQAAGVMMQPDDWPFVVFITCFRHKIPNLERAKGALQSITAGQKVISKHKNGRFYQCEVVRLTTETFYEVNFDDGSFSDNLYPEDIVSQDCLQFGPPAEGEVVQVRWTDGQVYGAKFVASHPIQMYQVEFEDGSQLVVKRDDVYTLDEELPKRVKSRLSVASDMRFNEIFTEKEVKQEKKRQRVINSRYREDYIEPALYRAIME
Starred values were filed as active, the others as inactive; ? = inconclusive; · = no result shown; ! = not active in a repeat; [ ] = another dose, or the depositor's remark. Hits are enriched below; roughly 11% of the tested compounds scored in any of these assays. The call rests on the fitted dose curve; in most records, active means well fitted inhibition curve with a large enough effect; inconclusive means small, poorly fitted or top-dose-only effect; inactive means no such curve, though single readings can be large or run the other way. Potency means the concentration at half of the fitted maximal effect.

SMILES	G9a block	HP1b binding inh	BAZ2B inh	L3MBTL1 block	JMJD2A Tudor
CCOc1cc(CNC(=O)c2ccc3c(c2)NC(=O)C2CCCCN32)cc(OCC)c1OCC (stereo not given)	-1.6%[59 µM]	22.7%[57 µM]	4.4%	·	-9.6%
Cc1cc(C)c2c(=O)n(CC(=O)NC3CCCC3)sc2n1	0.501µM*	8.91µM*	79.4µM*	-1.1%	2.24µM*
Cc1ccc(N2C(=O)C3C4C=CC(CNC(=S)N5CCN(c6ccccc6)CC5)(O4)C3C2=O)cc1 (stereo not given)	2.24µM*	?	·	·	?
CN1CCCC[C@@H]1CCN1c2ccccc2Sc2ccc(S(C)=O)cc21 (stereo not given in full)	7.94µM*!	·	·	·	·
CC(=O)C(Sc1nn(C)c(=S)s1)C(=O)Nc1ccccc1 (stereo not given)	3.55µM*	?	?	1.1%	50.1µM*
CCn1cc(C(=O)O)c(=O)c2cc(S(=O)(=O)N3CCCCCC3)ccc21	·	41.4%	70.8µM*	·	-1.5%
Cc1ccc2c(c1)NC(=O)C(CC(=O)NC1CCCCC1C)O2 (stereo not given)	44.7µM*	60.3%	5.0%	15.5%	2.1%
O=C(O)c1cccc(CN2C(=O)S/C(=C/c3ccccc3[N+](=O)[O-])C2=O)c1	?	-0.7%	-24.9%	-23.6%	-25.4%
Nc1nc(O)c(N=Nc2ccc(S(N)(=O)=O)cc2)c(=O)[nH]1	?	32.5%	3.4%	·	-2.8%
CC(C)COc1ccc(C(=O)CCN2CCCCC2)cc1	15.8µM*	55.3%	-11.4%	-7.1%	-13.2%
N#CC1=C(N)SC2(CCCCC2)SC1c1ccccc1 (stereo not given)	7.94µM*	-12.1%	-34.0%	-4.8%	?
CNS(=O)(=O)c1cc(-c2nnc(N3CCOCC3)c3ccccc23)ccc1C	·	52.5%	·	·	-4.7%
CSC1=NC2C(N1)N(C)C(=O)N2C (stereo not given)	7.94µM*	29.8%	35.5µM*	·	-15.1%
CCOC(=O)CN1C(=O)S/C(=C/C=C/c2ccc(N(C)C)cc2)C1=O	10µM*	12.6µM*	10µM*	-66.3%	15.8µM*
CCCN(CCC)CCCNC(=O)Cn1cnc2sc(C)c(S(=O)(=O)N3CCOCC3)c2c1=O	10.6%	-10.6%	-0.6%	·	-10.3%
CCCCN1C(=O)C(O)(c2c(C)[nH]c3ccccc23)c2ccccc21 (stereo not given)	7.5%[59 µM]	-11.3%	-26.9%	·	-25.1%
O=[N+]([O-])c1nn(-c2ccc3c(c2)OCCO3)n(O)c1=NC1CCCC1	-48.4%	3.3%	-8.9%	·	-18.7%
CC(=O)c1cccc(NC(=O)c2noc3c2CCCC3)c1	5.4%[59 µM]	39.8%	-0.7%	·	-8.2%
COc1ccc(COc2cc(-c3cccc(OC)c3)nc3ccc(NC(=O)c4cccnc4)cc23)cc1	50.1µM*	-7.8%	-35.4%	-16.9%	?
CCN1c2ccccc2-c2nc(SCC(=O)Nc3cccc(C)c3C)ncc2S1(=O)=O	-5.3%[59 µM]	19.1%	1.9%	·	0.6%
NS(=O)(=O)c1ccc(NC(=O)CN2CCc3ccccc32)cc1	·	35.6%	-3.3%	·	-3.9%
COc1cccc(CNC(=O)CCc2nnc3n(C)c(=O)c4sccc4n23)c1	-3.7%[59 µM]	25.1%	7.0%	·	-2.0%
CC(=O)OCC(NC(=O)C(C)NC(=O)OC(C)(C)C)C1OC(n2ccc(=O)[nH]c2=O)C(OC(C)=O)C1OC(C)=O (stereo not given)	·	43.0%	·	·	-9.7%
Cc1ccc(C2=NN=C(NC(=O)CSc3nncn3C)SC2)cc1	22.4µM*	35.5µM*	-12.8%	-14.5%	?
COc1cc(S(=O)(=O)N(Cc2ccc(C)cc2)Cc2ccco2)ccc1-n1cnnn1	-2.5%	13.9%	-13.2%	·	-16.1%
SMILES	G9a block	HP1b binding inh	BAZ2B inh	L3MBTL1 block	JMJD2A Tudor
CCOC(=O)CN1C(=O)C2Cc3ccccc3CN2C1=S (stereo not given)	20µM*	?	-19.8%	7.7%	-12.5%
CC1(c2ccc3ccccc3c2)NC(=O)N(CC(=O)N2CCN(Cc3ccc(C#N)cc3)CC2)C1=O (stereo not given)	?	11.9%	2.4%	-14.8%	-15.9%
CCOC(=O)c1c(C)[nH]c(C)c1C(=O)COC(=O)c1cc2ccccc2cc1O	50.1µM*	-14.8%	?	-19.4%	?
COc1ccc(Cl)cc1NS(=O)(=O)c1ccc2c(c1)NC(=O)CC(=O)N2	-5.9%[59 µM]	8.1%	-11.1%	·	-14.9%
CCC(C)Sc1nc2c(c(=O)[nH]c(=O)n2C)n1Cc1ccc(Cl)cc1 (stereo not given)	?	3.5%	5.9%	2.1%	-37.3%
O=C(NCCCn1ccnc1)/C(=C\c1ccco1)NC(=O)c1ccco1	?	35.5%	89.1µM*	·	-6.2%
N#Cc1c(-n2ncnc2-c2cccc(Cl)c2)sc2c1CCCCC2	-32.4%[59 µM]	7.6%	-13.1%	·	-23.9%
CN(C=[N+](C)C)c1cccc2c1C(=O)c1ccccc1C2=O	?	15.8µM*	17.8µM*	?	44.7µM*
CCNC(=S)N/N=C/c1cc(C)n(-c2ccc(Cl)cc2)c1C	?	?	28.2µM*	-1.4%	50.1µM*
CC(C)C[C@@H](CN1CCCC1CN1C(=S)NC[C@@H]1Cc1ccc(O)cc1)N1C[C@H](Cc2ccc(O)cc2)N(CCc2ccccc2)C1=S (stereo not given in full)	·	1.4%	·	·	?
C/C(=C\C(=O)c1ccncc1)Nc1ccccc1O	12.8%	19.6%	-38.2%	0.8%	-14.0%
O=[N+]([O-])c1cccc(/C=N\N2CCN(Cc3ccccc3Cl)CC2)c1	10µM*	?	35.5µM*	-21.9%	44.7µM*
NNc1ccccc1C(F)(F)F	2.82µM*	?	50.1µM*	?	31.6µM*
c1ccc(-c2cnc(CSc3nnc4ccccn34)o2)cc1	10µM*	30.9%	1.5%	29.7%[11.4 µM]	-11.0%
Cc1ccccc1NC(=O)c1sc2nc(N3CCOCC3)c3c(c2c1N)CC(C)(C)OC3	?	46.2%	-6.2%	·	-4.1%
COC(=O)c1sccc1S(=O)(=O)Nc1ccc(N2CCCCC2)cc1	·	?	35.5µM*	·	?
CC(C)c1ccc(/C=C(\NC(=O)c2ccccc2)C(=O)NCCCn2ccnc2)cc1	-9.1%	27.8%	?	·	19.1%
Cc1cc(N(CCO)CCO)ccc1C(c1ccc(N(CCO)CCO)cc1C)c1ccccc1Cl	7.94µM*	?	44.7µM*	-23.9%	28.2µM*
O=C(Cc1ccccc1)c1nc2ccccc2s1	?	?	70.8µM*	-16.0%	?
Cc1ccc(NC(=S)Nc2cccc3cnccc23)cc1C	-4.4%[12.7 µM]	?	-36.1%	-22.6%	-34.0%
O=[N+]([O-])c1ccc(C(O)CN2CCN(c3ccccc3)CC2)cc1 (stereo not given)	13.9%	60.1%	2.6%	·	-3.0%
Cc1ccc(C(=O)C2=C(O)C(=O)N(Cc3ccco3)C2c2cccc(Cl)c2)o1 (stereo not given)	39.8µM*	1.4%	?	·	25.1µM*
CCOC(=O)C1CCCN(C(=O)c2cc3c(Cl)nc4ccccc4c3s2)C1 (stereo not given)	-5.4%[59 µM]	41.6%	8.7%	·	-5.1%
CC1CCc2c(C(=O)NCC3CCCO3)csc2C1 (stereo not given)	89.1µM*	32.0%	4.4%	65.1%	-11.6%
O=C1CN(C(=O)c2ccc(Cl)cc2Cl)C(c2ccc(F)cc2)c2cc(F)ccc2N1 (stereo not given)	-17.2%[59 µM]	6.3%	-15.3%	·	-26.3%
O=[N+]([O-])c1cccc(/C=N/N2CCN(Cc3ccc(Cl)cc3)CC2)c1	·	?	20µM*	-24.0%	50.1µM*

Bioassay records as filed in PubChem.
